Measurements from PubChem BioAssay (NCATS).
Results filed as inconclusive are left out. A number with no mark means an inactive call. The source made the active and inactive calls. Calls follow the shape of the dose curve; as a rule, active = well fitted inhibition curve with a large enough effect; inconclusive = small, poorly fitted or top-dose-only effect; inactive = flat fitted curve, though single readings scatter. Where a SMILES comes first, the peptide text is derived from it.

System: Zika virus NS2B-NS3 protease
Assay: Primary screen GU AMC qHTS for Zika virus inhibitors (AID 1347154);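 also: 0% = no-inhibitor control and -100% = no-enzyme control; nearly all actives have a fitted effect of over 70% in size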
Settings: Zika NS2B-NS3 unlinked protease, AMC fluorogenic substrate; series mostly up to 54.1 µM; activity change, negative = inhibition: at the top concentration
Description: Avindra Nath, Ph.D., National Institute of Neurological Disorders and Stroke (NINDS), Bethesda, MD
Radhakrishnan Padmanabhan, Ph.D., Georgetown University (GU), Washington D.C.
Zika Virus causes congenital defects, including microcephaly and is associated with Guillain-Barre syndrome, eningoencephalitis and myelitis in infected adult. […] Using a target-based approach, we hope to establish a screening paradigm to uncover novel, cell-active NS2B-NS3 protease (Zika Virus) specific inhibitors from NCATS' collection of small molecules using qHTS.
Early Translation Branch (ETB)
National Center for Advancing Translational Sciences (NCATS), Rockville, MD
National Institute of Health (NIH), Bethesda, Maryland
Padmanabhan lab provided the NS2B hydrophilic domain and NS3 protease domain in a noncovalent complex used for the unlinked assay. Control compound aprotinin is obtained from Thermo Scientific (#78432; Waltham, Massachusetts). NS2B-NS3 AMC substrate (Bz-Nle-Lys-Arg-Arg-AMC; Nle-KRR-AMC) purchased from Bachem (#I-1995; Torrance, CA). Ac-VKTGKR-AMC purchased from Genscript or Bachem, Ac-FAAGKR-AMC purchased from Genscript, Ac-GLVKRR-AMC purchased from Genscript, Ac-LKKR-AMC purchased from Genscript.
GU AMC unlinked NS2B-NS3 protease qHTS protocol
Briefly, 3 microL of Zika virus unlinked NS2B-NS3 protease (25 nM for linked final concentration), in assay buffer (10 mM Tris-HCl pH 8.0 with 0.01% Tween 20) was dispensed into a 1,536-well solid-bottom black plate (Greiner Bio One, Monroe, NC). […] Plates were then read immediately on a ViewLux High-throughput CCD imager (PerkinElmer, Waltham, MA) equipped with standard UV fluorescence optics (340(30) nm excitation, 450(20) nm emission) then incubated (room temperature, protected from light) for 15 minutes (~20% conversion). The change in fluorescence intensity over the 15-minute reaction period was normalized against no-inhibitor and no-enzyme controls and the resulting percent inhibition data were fitted to a 4-parameter Hill equation. Aprotinin was used as the intraplate control.

SMILES	activity change, negative = inhibition	Potency
C=CCN1CCC23c4c5ccc(O)c4OC2/C(=N/N=C2\CCC4(O)C6Cc7ccc(O)c8c7C4(CCN6CC=C)C2O8)CCC3(O)C1C5 (stereo not given)	-10.9%	
CCCCC/C=C\C/C=C\CCCCCCCC(=O)NCCO	7.86% [at 6.83 µM]	
c1cncc([C@@H]2CCCCN2)c1	7.41%	
C=C(C)[C@H]1C2C(=O)O[C@H]1[C@H]1OC(=O)[C@@]34O[C@@H]3C[C@]2(O)[C@@]14C	8.4%	
C=CCN1CCC2(C)c3cc(O)ccc3CC1[C@@H]2C (stereo not given in full)	-9.47%	
CCN1C[C@]2(COC(=O)c3ccccc3N3C(=O)CC(C)C3=O)CC[C@H](OC)[C@@]34C5C[C@@H]6[C@@H](OC)C[C@@](O)(C5[C@H]6OC)[C@](O)([C@@H](OC)C23)[C@@H]14 (stereo not given in full)	-6.86%	
C=CCN1CC[C@]23c4c5ccc(O)c4O[C@@H]2C(=O)CC[C@]3(O)[C@H]1C5	4.95%	
CC1(C)[C@@H](O)C[C@H]2[C@](C)(O)[C@@H]3CC[C@H]4[C@@H](O)[C@@]3(C[C@@H](O)[C@@]21O)C[C@@]4(C)O		inactive
CC(=O)N1CC[N+](C)(C)CC1		inactive
C=CCN1CCC2(C)c3cc(O)ccc3CC1C2C (stereo not given)	3.81%	
CC(C)C[C@H](NC(=O)[C@H](Cc1ccccc1)NC(=O)CNC(=O)[C@@H](NC(=O)[C@@H](N)Cc1ccc(O)cc1)[C@H](C)O)C(=O)N[C@H](C(=O)O)[C@H](C)O	4.9% [at 6.83 µM]	
CC(=O)O[C@@H]1CN2CCC1CC2	5.85%	
N#CC(C#N)=NNc1ccc(OC(F)(F)F)cc1	0.254% [at 104 µM]	
C[C@H](N)Cc1cnc[nH]1		inactive
COC(=O)/C=C\C(=O)N[C@@H]1CC[C@@]2(O)[C@H]3Cc4ccc(O)c5c4[C@@]2(CCN3CC2CC2)[C@@H]1O5	0.388%	
CCc1cccc(CC)c1NC1=NCCN1	2.09%	
c1ccc2sc(C3(N4CCCC4)CCCCC3)cc2c1	7.04%	
CN1[C@@H]2CC[C@H]1CC(OC(c1ccc(F)cc1)c1ccc(F)cc1)C2 (stereo not given in full)	10.2%	
CC(O)C(C)OC(=O)[C@@H]1C[C@@H]2c3cccc4c3c(cn4C(C)C)C[C@H]2N(C)C1 (stereo not given in full)	0.379%	
CN1CC[C@@H]2CN3CCc4cccc(c43)[C@@H]2C1	-13.2%	

SMILES	activity change, negative = inhibition	Potency
O[C@@H]1CCCN2C[C@@H](O)[C@@H](O)C12 (stereo not given in full)	16.2% [at 194 µM]	
Cc1ccc2c(c1)Cc1c(C(=O)NN3CCCCC3)nn(-c3ccc(Cl)cc3Cl)c1-2	-0.896%	
CCCCC[C@@H](/C=C/C=C\C/C=C\C/C=C\CCCC(=O)O)OO	15.4% [at 0.59 µM]	
c1cncc(C2CCCCN2)c1 (stereo not given)	3.65%	
COc1ccc2c(CCN)c[nH]c2c1	16.1%	
Oc1ccc2c3c1O[C@H]1c4c(c5ccccc5n4Cc4ccccc4)C[C@@]4(O)C(C2)N(CC2CC2)CC[C@]314	6.93%	
Clc1ccc(C2=CCC[C@H]3CC[C@@H]2N3)cn1	5.72%	
c1cncc(C2CCCN2)c1 (stereo not given)	1%	
Cc1ccc2c(c1)Cc1c(C(=O)NC3CCCCC3)nn(-c3ccc(Cl)cc3Cl)c1-2	13.1%	
CCCN(C/C=C/I)C1CCc2ccc(O)cc2C1 (stereo not given)	-19.2%	
CCCC[C@@H](C)[C@@H](OC(=O)C[C@@H](CC(=O)O)C(=O)O)[C@H](C[C@@H](C)C[C@H](O)CCCC[C@@H](O)C[C@H](O)[C@H](C)N)OC(=O)C[C@H](CC(=O)O)C(=O)O	-3.71% [at 25.8 µM]	
O[C@@H]1[C@H](O)[C@H]2[C@@H](O)CCN2C[C@@H]1O	8.72%	
C[C@@H]1O[C@@H](O[C@H]2C[C@@H](O)[C@]3(CO)[C@@H]4C(CC[C@]3(O)C2)[C@@]2(O)CC[C@H](C3=CC(=O)OC3)[C@@]2(C)C[C@H]4O)[C@H](O)[C@H](O)[C@H]1O (stereo not given in full)	-7.39%	
N[C@H](CCP(=O)(O)O)C(=O)O		inactive
C[C@H](N)C(=O)N[C@@H](C)C(=O)N[C@@H](Cc1ccccc1)C(=O)CCl (HELM PEPTIDE1{A.A.F.[ClC[*:1]]}$$$$V2.0)	19% [at 104 µM]	
COc1cccc2c1cc([N+](=O)[O-])c1c(C(=O)O)cc3c(c12)OCO3	0.425% [at 104 µM]	
C=CCN1C[C@H](C)N([C@@H](c2ccccc2)c2ccc(C(=O)N(CC)CC)cc2)C[C@H]1C	13.5%	
CC(C)(c1ccc(OC[C@@H]2CO2)cc1)c1ccc(OC[C@H]2CO2)cc1	7.54%	
CC1CCC2C(C)C(=O)OC3O[C@]4(C)CCC1[C@@]32OO4 (stereo not given in full)	16.2%	
CCCCCCC[n+]1ccc(-c2cc[n+](CCCCCCC)cc2)cc1	1.14%	
